# Source: ChEMBL document CHEMBL3988442, “University of Dundee, Small-Polar-MMV Screening Library” (2021)
# In all, about 48,000 compounds went through this assay and about 13,000 (27%) showed an effect of 50% or more. Some of the results follow.
# Test system: Wolbachia pipientis
# Experiment: Anti-Wolbachia Cell-Based Screen
# Format: functional
# Set-up: scale not given: in the data most compounds retested in dose-response had high values
# Conditions: 5 µM
row,Compound,Percent Effect [%]
1,Cc1ccc(N2CCCC(N3CCC4(CC3)OCCO4)C2=O)cc1 (stereo unspecified),-7.017
2,Cc1nn(C)cc1C(=O)NC(CC(C)C)C(=O)Nc1cc[nH]n1 (stereo unspecified),1.449
3,Cl.Cn1nc(C2CCCN(Cc3cc(F)cc(F)c3)C2)c2nccnc21 (stereo unspecified),114.5
4,CCn1ccnc1CN1CCN(C(C)C(=O)N2CCCCCC2)CC1 (stereo unspecified),83.63
5,Cc1cc(C)c(CNC(=O)N2CCCC2c2ccccc2)c(=O)[nH]1 (stereo unspecified),10.36
6,COCCOC[C@]1(CNCc2ccc(F)cc2)C[C@@H](O)[C@@H](O)C1.Cl,9.118
7,CNC(=O)C1CC2(CCN(C(=O)c3csnn3)CC2)c2ccccc21 (stereo unspecified),-5.077
8,Cc1csc(CNC(=O)NCC(O)c2ccc(F)c(F)c2)n1 (stereo unspecified),-9.167
9,NC(=O)N1CCCC1COC(=O)c1ccc(F)cc1Br (stereo unspecified),-14.4
10,CCN(C)C(=O)c1ccc(N2CCC(Oc3cccc(F)c3)CC2)nc1,-6.141
11,Cc1ccc(OCC(C)NS(=O)(=O)Cc2ccon2)cc1 (stereo unspecified),103.4
12,COc1ccnc(NC(=O)CSCc2cccnc2)c1,1.726
13,O=C(CC1CCCO1)NS(=O)(=O)Cc1cc(-c2ccccc2)no1 (stereo unspecified),94.25
14,O=C1NCC2(CCCN(C(=O)c3ccc4c(c3)CCO4)C2)O1 (stereo unspecified),16.66
15,Oc1ccc2oc3c(c2c1CN1CCOCC1)CCCC3,6.402
16,O=C(O)C(F)(F)F.O=C(c1ccccc1)N1CCCC2(CCN2Cc2cccc(F)c2)C1 (stereo unspecified),106.4
17,Cc1nc2cc(=O)[nH]n2c(C)c1CNC(=O)c1cnn(C(C)(C)C)c1,-22.93
18,CC(C)NC(=O)CN(C)C(=O)c1c(Cl)c2ccccc2n1C,7.479
19,CCN1CC2(CCC1=O)CCN(Cc1cc(F)ccc1Cl)CC2,-6.305
20,CCC(=O)N1CCCCC1c1nc(O)c2c(n1)CN(S(C)(=O)=O)CC2 (stereo unspecified),103.7
21,CC(=O)Nc1nc(C)c(S(=O)(=O)NCCc2ccccn2)s1,90.82
22,CC(C)N1CCCC(CNC(=O)Cc2csc(-c3cccnc3)n2)C1 (stereo unspecified),3.537
23,Cn1nc(CN2CCCC2)c2c1CN(c1cnccn1)CC2.O=C(O)C(F)(F)F.O=C(O)C(F)(F)F,110

row,Compound,Percent Effect [%]
1,CCc1noc(-c2cccc(C(=O)O)c2)n1,137.4
2,CC(C)c1nn(CC(=O)N2CCCC2)c(=O)c2c1cnn2C(C)(C)C,46.37
3,Cc1cc(CN(C)Cc2csc(-c3cccs3)n2)n[nH]1,-0.07399
4,Clc1ccccc1OC1CN(CC2CCOC2)C1 (stereo unspecified),-8.991
5,COc1cnc(C2(O)CCN(C(=O)c3ccco3)CC2)c(OC)n1,113.8
6,COCCn1cc2c(n1)C(CNCc1ccc(F)cc1)OCC2.O=C(O)C(F)(F)F.O=C(O)C(F)(F)F (stereo unspecified),10.33
7,CC(=O)N1CCC(N2CCOC(CC3CCCCC3)C2)CC1 (stereo unspecified),-12.42
8,Cn1ccnc1CN1C(=O)CO[C@H]2CN(Cc3ccccc3O)C[C@H]21,-13.53
9,COC1CN(C(=O)OCC(C)C)CCC(=O)N(C)c2ccccc21 (stereo unspecified),62.93
10,Cc1ccc2nc3n(c2c1)[C@@H](CNC(=O)c1ccncc1)COC3,-11.4
11,COc1cc(N2CCC3(CC2)CN(C)C(=O)CO3)ncn1,113.9
12,CC1=N[C@@]2(CC[C@@H]3CN(Cc4ccccc4F)C[C@@H]32)C(=O)N1CC1CC1.O=C(O)C(F)(F)F,-0.009519
13,COc1cc(C(C)=O)ccc1OCC(=O)N(CC(C)C#N)C1CC1 (stereo unspecified),-5.755
14,COc1ccccc1-c1nnc([C@H]2CCN(C(C)=O)C2)o1,4.286
15,Cc1ccc(C)c(C(C(=O)O)N2CCCN(Cc3ccccn3)CC2)c1 (stereo unspecified),19.25
16,CCCc1nc(CNc2cccc(C(=O)N3CCCC(O)C3)c2)no1 (stereo unspecified),1.271
17,CN(C)CC1CSCCCN1C(=O)c1ccc(=O)[nH]c1 (stereo unspecified),13.95
18,O=C1COc2cc(C(=O)N3CCCC(n4ccnc4)C3)ccc2N1 (stereo unspecified),-12.82
19,Cc1cccc(CN2CCC3(CC(C(=O)NCC(C)C)=NO3)C2)c1 (stereo unspecified),117.4
20,CC(=O)NC1CCN(C(=O)Nc2cccc(C(F)(F)F)c2)CC1,-0.6218
21,N#Cc1ccc(F)c(CN(CC(=O)N2CCCC2)CC2CCCO2)c1 (stereo unspecified),-8.762
22,Cc1cc(C)c(CNC(=O)N2CCCC2c2cccn2C)c(=O)[nH]1 (stereo unspecified),1.985
23,CCCn1ccnc1CN1CCC(Oc2ccc(Cl)cc2)(C(=O)O)CC1,-1.396

row,Compound,Percent Effect [%]
1,O=C1NCCO[C@H]2CN(C(=O)c3cccs3)CC[C@@H]12,-55.85
2,c1cnc(N2CCN(Cc3nnnn3C3CC3)CC2)nc1,-20.27
3,Cn1cc(CN2CCc3c(cnc(-c4ccccc4)c3C(=O)O)C2)cn1.O=C(O)C(F)(F)F.O=C(O)C(F)(F)F,-3.13
4,O=C(O)C(F)(F)F.c1ncn(Cc2cn3c(n2)CN(CC2CCCC2)CC3)n1,-2.888
5,Cc1ccc(CN2C[C@H]3C[C@H](C(=O)NCc4cccnc4)[C@@H](C2)O3)o1,-11.22
6,CCc1ccc(C2CCCN2C(=O)NCC(=O)NCC(C)C)o1 (stereo unspecified),-83.92
7,Cc1cc(C(=O)NCC(c2ccsc2)N(C)C)no1 (stereo unspecified),113.7
8,O=C(NCCCC(=O)N1Cc2ccccc2C1)NCc1cccnc1,2.963
9,Cc1nccn1-c1ccc(C(C)NCCc2ccccn2)cc1 (stereo unspecified),8.244
10,Cn1cc(C2CC(=O)NC23CCN(Cc2cccc(F)c2)CC3)cn1.O=C(O)C(F)(F)F (stereo unspecified),101.2
11,C=Cc1ccc(CSc2nc3c(c(=O)[nH]2)CN(CCC)CC3)cc1,-6.559
12,CCn1ncc2c1C(COC)N(C(=O)c1ccsc1)CC2.O=C(O)C(F)(F)F (stereo unspecified),90.11
13,Cc1ccc(CN2CCCC3(CCCN3S(C)(=O)=O)C2)s1.O=C(O)C(F)(F)F (stereo unspecified),2.867
14,CN(C)C(=O)COC1COC2(CCN(c3ncccn3)CC2)C1 (stereo unspecified),5.74
15,COc1cccc(S(=O)(=O)CCN2CCN(CC(F)F)CC2)c1,1.442
16,Cc1nnc(CCNC(=O)C2CC(=O)N(C(C)(C)C)C2)s1 (stereo unspecified),-24.96
17,CC/N=c1\nc(NCC)nc2n1C(O)(Nc1cc(Cl)ccc1Cl)CS2 (stereo unspecified),112.8
18,CCS(=O)(=O)NCCNC(=O)c1cc(Cl)c2c(c1)OCCCO2,12.52
19,Cc1ccc(CN2CCc3c(COCC4CC4)nn(C)c3C2)s1.O=C(O)C(F)(F)F,115.6
20,O=C(O)C(F)(F)F.c1coc(CN2Cc3ccnn3CC(COCC3CC3)C2)c1 (stereo unspecified),5.412
21,CCCc1c(C(=O)N2CCN(Cc3ccccn3)CC2)cnn1C,12.63
22,O=C(O)C(F)(F)F.c1ccc(Cn2cc3c(n2)C(COCC2CC2)OCC3)nc1 (stereo unspecified),-17.74
23,O=C(CNc1cccc(S(=O)(=O)C(F)F)c1)NCc1ccco1,4.728

row,Compound,Percent Effect [%]
1,CS(=O)(=O)NCC(=O)NC1CCc2nccn2C1 (stereo unspecified),17.97
2,O=C(CCc1cscn1)NS(=O)(=O)c1ccc2c(c1)CCC2,0.3885
3,CN1CCOC(CNCc2coc(-c3cccc(Cl)c3)n2)C1 (stereo unspecified),93.12
4,COc1ccc(C(=O)N2CCC(Oc3ccccc3)(C(=O)O)CC2)o1,-6.202
5,CN(Cc1cc(-c2ccncc2)no1)Cc1nccn1C,1.044
6,CNC(=O)CN(C)Cc1ccc(F)cc1Cl,-1.762
7,COCCOc1ccc(NC(=O)N2CCCC2c2cccs2)cn1 (stereo unspecified),-5.356
8,COc1ccc(Br)cc1CC(=O)Nc1cc(C)n[nH]1,-11.39
9,Cc1ccnc(N2CCC(C(N)=O)CC2)n1,120.1
10,N#Cc1cc(N2CCC(S(N)(=O)=O)CC2)c2ccccc2n1,-5.494
11,CC(C)(C)OC(=O)NCC1CCN(C(=O)c2ccccc2O)CC1,15.84
12,CCS(=O)(=O)N1CCC2(CCN(C(=O)c3cccs3)CC2)CC1,97.57
13,Cn1cnnc1CCNC(=O)c1ccccc1OC1CCC1,-17.05
14,O=C(Cc1ccsc1)N1C[C@@H]2COC[C@]2(COc2cccnc2)C1,95.21
15,Cc1cc(Nc2ncccn2)nc(C2CCCN(CCO)C2)n1 (stereo unspecified),168.6
16,Cc1cccc(C(C(=O)NCc2nc(-c3ncccn3)no2)N(C)C)c1 (stereo unspecified),-6.766
17,O=C(NCc1csc(-c2cccs2)n1)C1NCCc2[nH]cnc21 (stereo unspecified),-2.948
18,CCCN1CCC(Nc2nc(CC)ns2)CC1,-19.08
19,CC(C)c1ccc(S(=O)(=O)NC2CCN(CC(F)(F)F)C2)cc1 (stereo unspecified),12.82
20,CC(C)c1nnc(CN2CCCC(c3cc(C(N)=O)[nH]n3)C2)o1 (stereo unspecified),107
21,Cc1cc(C(=O)NCc2ccnc(N(C)C)c2)c(C)o1,4.439
22,O=C(NCCCF)Nc1ccc2nc(N3CCOCC3)oc2c1,0.7918
23,CCNc1cc2c(nn1)CCN(C(=O)c1ccc(CNC(C)=O)o1)C2,-5.342

row,Compound,Percent Effect [%]
1,CC(CCN(C)C)NC(=O)c1cccc(C(F)(F)F)c1F (stereo unspecified),5.139
2,Cn1cc(CN2CCCC(CCc3ccc(F)cc3F)C2)cn1 (stereo unspecified),13.59
3,CN(Cc1ccccn1)c1nccc(N2CCN[C@H]3CS(=O)(=O)C[C@H]32)n1,-6.376
4,O=C1CC(Nc2ccc3nccnc3n2)CN1c1ccccc1 (stereo unspecified),-12.7
5,CCCc1n[nH]c(C2CN(C(=O)c3cccc4[nH]ncc34)CCO2)n1 (stereo unspecified),117.3
6,COc1cc(F)ccc1N(C)Cc1cccnc1,-2.533
7,Cc1nn(C)c(Cl)c1C1CCCN1C(=O)c1cnc[nH]1 (stereo unspecified),106.1
8,Cc1cnc(CNC(=O)NC2CCCN(c3ccccc3F)C2)s1 (stereo unspecified),-4.354
9,CS(=O)(=O)NCc1cc(-c2cc(F)cc(F)c2)nc(N2CCCC2)n1,85.03
10,CN(CCc1ccccn1)C(=O)c1cn2c(n1)CNCC2,-0.4774
11,Cc1ccc(NS(=O)(=O)CC2=NC(=O)n3cccc3C2=O)cc1,7.318
12,CCC(=O)N1CCN(C(=O)c2ccc(COC)o2)[C@H]2CS(=O)(=O)C[C@H]21,2.835
13,CN(C)CCNC(=O)c1cnc2c(c1)nc(-c1ccccc1Cl)n2C,-9.554
14,COCCn1c(=O)n(Cc2cccc(F)c2F)c2cc(C(=O)O)ccc21,-6.581
15,O=C(O)C(F)(F)F.O=C(O)C(F)(F)F.O=C1COC2(CCN(Cc3cccnc3)CC2)CN1c1ccccc1,95.43
16,Cc1cnn(CCNCc2nc(-c3ccccc3Cl)no2)c1,-13.51
17,O=C(c1cc(C2CC2)on1)N1CCC(Oc2ncccc2Br)CC1,12.65
18,O=C(C1CCOC1)N1CCN(CCn2cccn2)c2ncccc2C1.O=C(O)C(F)(F)F (stereo unspecified),122
19,CN1C(=O)CC2(CCN(S(=O)(=O)C3CC3)CC2)c2ccccc21,18.32
